This is a sample that favours compounds with a hit; in the whole collection about 4.7% have one here.
PfHsp90 yeast 2: growth inhibition of PfHsp90-expressing yeast, primary screen, antimalarial PfHsp90 inhibitor project, S. cerevisiae, BacTiter-Glo luminescence, single point, set 2. BacTiter-Glo ATP, 48 h; yeast lacking PDR1 and PDR3 efflux regulators. inhibition, % at 9.4 µM. hit rate 0.32% among 310,000. AID 504621, 2011;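 active = every replicate shows inhibition above about 80%, whatever the replicate mean, limit read from the data; inconclusive = mean inhibition reaches the set limit but some replicate falls short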;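 note: 0% = DMSO neutral controls and 100% = 20 µM radicicol positive controls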
SKKanGAS inh: S. pyogenes SKKanGAS growth inhibitors in kanamycin, primary screen, streptokinase expression inhibitor project, SKKanGAS strain, BacTiter-Glo luminescence. 6 h. inhibition, % at 7.5 µM. hit rate 1.3% among 300,000;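 active = mean replicate score, as percent of positive control median, at least 50; inconclusive = mean below 50 but one replicate at or above 50; inactive = mean and every replicate below 50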;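 note: strain carries kanamycin resistance gene driven by streptokinase promoter and grows in 40 µg/ml kanamycin; loss of luminescence reflects streptokinase promoter inhibition or plain growth inhibition; 0% = median of DMSO wells and 100% = positive control at its reference dose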
TIM10 inh: growth inhibitors of isogenic TIM10 control yeast, primary screen, counter-screen for tim10-1 yeast inhibitor project, luminescence, uHTS | S. cerevisiae TIM10 strain growth, BacTiter-Glo luminescence, 24 h | inhibition, % at 10 µM | hit rate 1.4% among 330,000 | AID 463195, 2010;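 active = inhibition of 40% or more at the single tested concentration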;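 note: wild-type TIM10 isogenic control strain grown at permissive 25 °C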
tim23-1 inh: growth inhibitors of tim23-1 mutant yeast, primary screen, luminescence, uHTS; AID 463212, 2010; hit rate 1.3% among 330,000; S. cerevisiae tim23-1 growth, BacTiter-Glo luminescence, 24 h; inhibition, % at 20 µM;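 active = growth inhibition of the mutant yeast at or above 50%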;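 note: temperature-sensitive mutant grown at 25 °C; plate controls were DMSO-treated mutant yeast for no effect and medium wells lacking yeast for full effect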
tim10-1 inh: growth inhibitors of tim10-1 mutant yeast, primary screen, luminescence, uHTS; S. cerevisiae tim10-1 ts strain growth, BacTiter-Glo, 24 h; hit rate 2.2% among 330,000; inhibition, % at 20 µM; AID 463190, 2010;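 active = inhibition of at least 40%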;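 note: mutant grown at 25 °C; 0% = DMSO wells with yeast and 100% = wells holding no yeast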
Calb FLC: C. albicans growth inhibition with fluconazole, primary screen, CaCi-2 strain, Alamar Blue fluorescence. C. albicans CaCi-2 (fluconazole-resistant clinical isolate) + fluconazole, 48 h. growth inhibition, % (test concentration not listed). hit rate 0.57% among 300,000. AID 1979, 2009;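 active = growth inhibition above about 58% in most replicates, limit read from the data, passing the limit was not always enough; inconclusive = exactly half the replicates above a set limit; inactive = most replicates below a set limit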;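 note: all wells also contain fluconazole at 8 µg/ml as a sub-toxic cotreatment; 0% = median of DMSO wells and 100% = median of geldanamycin control wells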
The depositor's hits bear a star; ? = inconclusive; . = no result given.

SMILES | PfHsp90 yeast 2 | SKKanGAS inh | TIM10 inh | tim23-1 inh | tim10-1 inh | Calb FLC
O=C(Cn1c2ccc(F)cc2c2nc3n(c(=O)c21)CCS3)N1CCCC1 | 1 | 7 | -12 | 17 | 8 | 89*
COc1cccc(/C=N/NC(=O)c2nnn(-c3nonc3N)c2C(C)C)c1OCc1ccc(F)cc1 | -12 | 60* | -8 | 24 | 34 | 5
CC(=O)Nc1ccc(C(=O)NCC(=O)OCc2c(F)cccc2Cl)cc1 | 10 | -4 | 10 | 6 | 6 | -2
CC(=O)Nc1ccc(NC(=O)[C@H](C)NC(=O)c2ccco2)cc1 | -2 | -2 | -11 | 0 | -3 | 3
O=C(Nc1cccc(C(F)(F)F)c1)c1cccnc1 | . | . | 5 | 9 | 26 | 117*
COc1cc([N+](=O)[O-])cc(/C=N/NC(=O)C(C)Nc2cccc(C)c2)c1O (stereo unspecified) | -5 | 59* | 3 | 4 | 20 | 2
CC[C@@H](C(=O)[C@@H](C)[C@@H](O)[C@H](C)CCc1ccc(C)c(O)c1C(=O)O)[C@H]1O[C@](CC)([C@H]2CC[C@](O)(CC)[C@H](C)O2)C[C@@H]1C | 11 | 108* | 11 | 39 | 22 | .
Cc1nn(-c2ccccc2)c(C)c1C(=O)OCC(O)=C(C#N)c1nc2ccccc2[nH]1 | -17 | . | . | . | . | .
CCc1ccc(CN(C)Cc2nc(-c3cccc(Cl)c3)no2)nc1 | -29 | 62* | 14 | 28 | 25 | -10
CC(OC(=O)CCNS(=O)(=O)c1ccccc1)C(=O)Nc1ccc(S(=O)(=O)N2CCCCC2)cc1 (stereo unspecified) | 10 | . | . | . | . | .
COc1ccccc1C(NC(C)=O)c1cc(Cl)c2cccnc2c1O (stereo unspecified) | -19 | 100* | 17 | 36 | 31 | -6
Cc1ccc(N=Nc2ccc(O)c3ncccc23)cc1 | -42 | 109* | . | . | . | ?
Nc1c(-c2ccccc2)c(CSc2nc3ccccc3[nH]2)nn1-c1cccc(Cl)c1 | -30 | 103* | 24 | 29 | 24 | 6
CCNS(=O)(=O)c1ccc(CCC(=O)N2CCN(C(=O)OCC)CC2)cc1 | -15 | 1 | -3 | -2 | -11 | -6
CCC(C)Sc1cc(-c2nc3ccccn3c2NC2CCCCC2)ccc1OC (stereo unspecified) | 14 | 87* | 2 | 3 | 40 | 22
Cc1cccc(N2C(=O)C=CC2=O)c1 | 117* | . | . | . | . | .
COC(=O)Cc1cc(=O)[nH]c(Nc2nc3ccccc3o2)n1 | 5 | 14 | -1 | 3 | 9 | -10
CC1C(=O)N2CCCc3cc(NC(=O)C(=O)NCCc4ccc(F)cc4)cc1c32 (stereo unspecified) | . | 2 | 5 | -5 | 1 | -10
CC(/C=N/Nc1nc(C)cc(=O)[nH]1)=C\c1ccccc1 | . | -5 | 17 | 13 | 29 | 61
CCOc1cccc(NC(=O)c2cccc(F)c2)c1 | 25 | -4 | 0 | 24 | -56 | -21
COc1ccc(-n2c(C)cc(C(=O)CCl)c2C)cc1 | -17 | -20 | 3 | 44 | -42 | -5
O=C(Nc1nnc(-c2cccs2)o1)c1ccco1 | 2 | -1 | -9 | 8 | -2 | -1
CC(C)OCCCn1c(=S)[nH]c2ncccc2c1=O | 7 | -1 | 9 | 16 | 22 | -6
CCOc1cc(S(=O)(=O)NCc2ccncc2)ccc1Cl | -4 | 3 | 16 | -6 | 10 | 32
O=C(CC1CCCC1)Nc1ccc(Cl)c(S(=O)(=O)N2CCOCC2)c1 | 4 | . | 6 | 22 | 20 | .
SMILES | PfHsp90 yeast 2 | SKKanGAS inh | TIM10 inh | tim23-1 inh | tim10-1 inh | Calb FLC
COc1cc([N+](=O)[O-])cc(/C=N/NC(=O)c2ccc(C)nc2)c1O | -6 | 82* | -7 | -10 | 31 | -6
CC(C)(C)c1csc(NNC(=O)c2ccc(Cl)cc2)n1 | 4 | 90* | 18 | 41 | -13 | -14
COc1ccc(S(=O)(=O)N(C)C[C@H]2Oc3c(NC(=O)CCC(F)(F)F)cccc3C(=O)N([C@H](C)CO)C[C@@H]2C)cc1 | -2 | . | -1 | 13 | 9 | .
CCCCCCCC/C=C\CCCCCCCC(=O)O | -25 | 2 | -22 | 2 | -4 | .
CCOC(=O)N1CCN(Cc2ccc(O)c3ncccc23)CC1 | . | 30 | 16 | 3 | -4 | 82*
Nc1nonc1-n1nnc(C(=O)N/N=C/c2ccc(OCc3cccc(Cl)c3)cc2)c1CN1CCCCC1 | 2 | 18 | -4 | 5 | 6 | 0
CCOc1ccccc1N1CCN(C(=O)c2cccc(-c3ccc(O)cc3)c2)CC1 | 104* | 11 | 18 | 10 | 1 | -1
CC(C)C1C(c2ccccc2)N(C)C(c2ccccc2)CC1(O)c1ccccc1 (stereo unspecified) | 33 | 88* | 29 | 42 | 19 | -6
Cc1cccc(N2C(=O)C(O)=C(C(=O)c3cccs3)C2c2cccc(Oc3ccccc3)c2)n1 (stereo unspecified) | -14 | 65* | 11 | 7 | 12 | 49
CCc1c(C2(O)CCCCC2)[nH]c2c(C(=O)OC)cc(Cl)cc12 | -15 | 100* | . | . | . | -3
Cc1cc(C)c(C#N)c(N2CCN(c3ccccc3F)CC2)n1 | 20 | 50* | 0 | 26 | 5 | -18
CN(C)c1ccc(NC(=O)C2C3C=CC(C3)C2C(=O)O)cc1 (stereo unspecified) | 28 | 4 | 0 | 17 | 20 | 92*
COC(=O)c1c(C(=O)OC)c(-c2ccc(Cl)c(Cl)c2)n2c1CCC2 | 29 | 6 | 26 | 37 | 28 | 111*
Cc1cccc(C)c1NC(=O)CNC(=O)CNC(=O)c1ccc2c(c1)OCO2 | -12 | 0 | 8 | -11 | -30 | 7
CCC(C)Sc1cc(-c2nc3ccc(C)cn3c2NCc2ccccc2)ccc1OC (stereo unspecified) | 13 | 74* | . | . | . | 20
O=C(NCc1ccc(F)cc1)c1ccc(CS(=O)(=O)Cc2ccccc2F)o1 | 5 | -5 | 1 | -4 | 10 | 95*
O=C(c1ccc(=O)[nH]n1)N1CCN(S(=O)(=O)c2ccc(C(F)(F)F)cc2)CC1 | 31 | . | -4 | 10 | 4 | .
CCC(=O)Nc1nc2ccccc2n1Cc1ccc(C)cc1 | -13 | 94* | 16 | 15 | 23 | 5
COc1cccc(COc2cc3ccccc3nc2C)c1 | -11 | 14 | 32 | 23 | 35 | 100*

Screens: PubChem BioAssay, several laboratories
